Reference: PubChem BioAssay AID485317 (Broad Institute, 2010)
Among all 290,000 compounds or so, about 11,000 (3.8%) were called active.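 Rule for the calls: active = mean replicate inhibition above about 79%, with every replicate also reaching it (limit read from the data); inconclusive = only one of the two criteria met; inactive = mean below limit and not every replicate reaching it.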 Shown is part of a subset that was picked to be rich in actives.

molecular target: FAD-linked sulfhydryl oxidase ALR (Homo sapiens) (UniProt P55789); assay: inhibitors of human ALR sulfhydryl oxidase, primary screen, biochemical, H2O2 detection, HRP-luminol luminescence, single point (AID 485317); conditions: purified ALR, DTT oxidation, hits give high values, concentration not given here
Sequence (P55789 whole entry, looked up): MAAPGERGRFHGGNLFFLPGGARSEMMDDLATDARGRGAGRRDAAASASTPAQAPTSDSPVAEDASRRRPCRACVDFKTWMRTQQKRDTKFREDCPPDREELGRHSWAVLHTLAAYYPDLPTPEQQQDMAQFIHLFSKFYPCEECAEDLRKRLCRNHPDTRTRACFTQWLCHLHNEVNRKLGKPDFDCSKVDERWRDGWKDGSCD

Row | SMILES | inhibition
1 | Cc1ccc(-c2n[nH]c(=S)n2/N=C/c2cc3c(cc2[N+](=O)[O-])OCO3)cc1 | -5.58% (inactive)
2 | Cc1cc(=O)[nH]c(SCC(=O)Nc2ccc(Br)cc2)n1 | -7.33% (inactive)
3 | S=c1[nH]nc(-c2ccco2)n1/N=C/c1ccc(Br)s1 | 68.5% (inactive)
4 | O=C(Cn1cnc2ccccc2c1=O)NNC(=O)c1ccccc1F | 29.2% (inactive)
5 | CCCN1CCN(CCCNC(=O)CN2C(=O)COc3ccccc32)CC1 | -3.58% (inactive)
6 | O=C(CSC1CC(=O)N(CCc2ccccc2)C1=O)Nc1ccc(Cl)cc1 (configuration not stated) | 93.5% (active)
7 | Cc1[nH]n(-c2cccc(Cl)c2)c(=O)c1-c1ccc(Cl)cc1 | 32.9% (inactive)
8 | COc1ccc(C(CNC(=O)c2cccc(NS(=O)(=O)c3ccc(C)c(F)c3)c2)N2CCCC2)cc1 (configuration not stated) | -7.21% (inactive)
9 | Cc1ccc(C2SCC(=O)N2c2ccccc2)cc1 (configuration not stated) | 98.3% (active)
10 | CO/N=C(\C(=O)N[C@@H]1C(=O)N2C(C(=O)O)=C(COC(C)=O)CS[C@H]12)c1csc(N)n1 (stereo in doubt) | -8.83% (inactive)
11 | CCOC(=O)N1CCN(C(=O)c2ccc(S(=O)(=O)c3ccc(C)cc3)c(NC(C)=O)c2)CC1 | 4.26% (inactive)
12 | CCN(CC(=O)Nc1cc(Cl)ccc1C)C(=O)Cn1c(=O)cnc2ccccc21 | 0.937% (inactive)
13 | CCCCNC(=O)CSc1nccn1Cc1ccccc1 | 11.9% (inactive)
14 | CCCC(=O)N1c2ccc(-c3csc(N)n3)cc2CC1C (configuration not stated) | 98.9% (active)
15 | CN(c1ccccc1)c1ccc(/C=c2\s/c(=C(/C#N)C(=O)C(C)(C)C)n(Cc3ccco3)c2=O)cc1 | -25.2% (inactive)
16 | Cc1ccc([C@@H]2CC=C(C(=O)O)[C@H](c3cccc(Cl)c3)N2S(=O)(=O)c2ccc(C)cc2)cc1 | 4.58% (inactive)
17 | CCn1c(SCC(=O)Nc2nccs2)nnc1-c1ccco1 | -4.02% (inactive)
18 | O=C(CCNC(=O)c1ccccc1Cl)NN=Cc1ccco1 | -3.45% (inactive)
19 | CCN(CC(=O)NCc1ccc(F)cc1)S(=O)(=O)c1ccc(Cl)s1 | -4.96% (inactive)

Row | SMILES | inhibition
20 | CC(C)n1cnc2c(NCc3ccccc3)cc(N[C@@H](CO)Cc3ccccc3)cc21 | -30.8% (inactive)
21 | Cc1cccc(NC(=O)c2sc(-c3ccccc3)nc2-c2ccc([N+](=O)[O-])cc2)c1 | -3.26% (inactive)
22 | CC(C)(C)OC(=O)C[C@@H]1C/C=C\C[C@@H](CC(=O)NCCO)C(=O)N[C@H](Cc2c[nH]c3ccccc23)COC1=O | -9.99% (inactive)
23 | O=C(Cn1nc(Cc2cccnc2)c2ccccc2c1=O)NCC1CCCO1 (configuration not stated) | 98% (active)
24 | CCOC(=O)Cc1csc(NC(=O)CSc2nc(C)cc(=O)[nH]2)n1 | 98.7% (active)
25 | Cc1ccc(-c2cc(=O)[nH]c(NCc3ccccc3)n2)cc1 | -7.47% (inactive)
26 | O=C(NCc1ccco1)/C(=C/c1cccc([N+](=O)[O-])c1)NC(=O)c1ccco1 | 69.6% (inactive)
27 | Oc1cc2c(cc1O)CN(C(=S)NCCc1ccc(Cl)cc1)CCC2 | 97.9% (active)
28 | COc1ccc(S(=O)(=O)Nc2ccc3cn[nH]c3c2)cc1[N+](=O)[O-] | -7.76% (inactive)
29 | CCC1CCC/C1=N\NC(=O)c1ccc(Cl)cc1 (configuration not stated) | -14.7% (inactive)
30 | COc1cc(OC)cc(-c2c(-c3cccs3)c3cc(-c4ccc(OC)cc4F)ccc3n2C)c1 | -3.91% (inactive)
31 | COC(=O)C1=C(C)NC(=O)CC1c1ccccc1OC (configuration not stated) | -0.32% (inactive)
32 | Cc1cccc(Nc2nnc(SCC(=O)c3c(N)n(C4CC4)c(=O)[nH]c3=O)s2)c1C | -3.29% (inactive)
33 | COc1ccc(NC(=O)C2CCC(CNc3c(N4CCCCC4)c(=O)c3=O)CC2)c(OC)c1 (configuration not stated) | -10.1% (inactive)
34 | O=C(CSc1ncnc2sccc12)N1CCN(C(=O)c2cccs2)CC1 | 3.8% (inactive)
35 | Cc1ccc(N2C(=O)CC(Sc3ncn[nH]3)C2=O)cc1 (configuration not stated) | 45.4% (inactive)
36 | CCC1CO/C(=C(\C(=C(Cl)Cl)N2CCOCC2)[N+](=O)[O-])N1 (configuration not stated) | 81% (active)
37 | COc1ccc([C@H]2CC(=O)C=C(/C=C/c3ccccc3)C2)cc1 | 1.57% (inactive)
38 | Cc1ccc2nc(-c3ccccc3)cc(C(=O)O)c2c1 | 89.7% (active)

Row | SMILES | inhibition
39 | CCOC(=O)c1cc(C#N)c(N2CCCCC2)nc1-c1ccccc1 | 6.36% (inactive)
40 | Cc1ccc(C(c2sc3nc(C)nn3c2O)N2CCN(c3ccc(F)cc3)CC2)cc1 (configuration not stated) | 2.24% (inactive)
41 | Cc1cccc(NC(=O)c2ccc(S(=O)(=O)N(C)CC3CCCO3)cc2)c1C (configuration not stated) | -10.6% (inactive)
42 | CC1CCCCC1NC(=O)c1cc(=O)[nH]c2ccccc12 (configuration not stated) | -38.4% (inactive)
43 | CCN(CC)CCCNC(=O)COc1ccc2oc3c(c2c1)CCCC3 | 83.3% (active)
44 | COc1cccc(OC)c1C(=O)N1CCN(Cc2cccnc2)CC1 | 6.59% (inactive)
45 | COc1ccc2ccn(C)c2c1 | 7.82% (inactive)
46 | CCCn1c(=S)[nH]c2ccc(C(F)(F)F)cc21 | 96.9% (active)
47 | COc1ccc(NC(=O)CSc2nc(C)cs2)cc1 | -14.7% (inactive)
48 | CC(C(=O)Nc1ccc(S(=O)(=O)N2CCCC2)cc1)N(C)Cc1ccc(F)cc1 (configuration not stated) | -1.06% (inactive)
49 | COc1ccc([C@H]2CC(=O)C=C(c3ccc(CO)cc3)C2)cc1 | -0.829% (inactive)
50 | N#Cc1ccc(OCC(=O)NC(=O)NC2CCS(=O)(=O)C2)cc1 (configuration not stated) | -0.0725% (inactive)
51 | COc1ccc(/C=C2\SC(=O)N(CCC(=O)NCCCn3ccnc3)C2=O)cc1 | -4.29% (inactive)
52 | COCCn1c(C)cc(C(=O)COC(=O)CNC(=O)c2ccco2)c1C | 0.463% (inactive)
53 | Cc1cc(=O)[nH]c(N/N=C/c2ccc3c(c2)OCCO3)n1 | 17.8% (inactive)
54 | COc1cc(/C=N/n2c(C)n[nH]c2=S)ccc1OCc1ccccc1 | 97% (active)
55 | C#CCOc1ccc(/C=C2/C(=O)NN(c3ccccc3)C2=O)cc1OC | 66.4% (inactive)
56 | OCC[C@H]1C[C@@H](O)[C@H](O)[C@@]2(OCCc3ccccc32)O1 | -5.81% (inactive)
57 | CC(C)n1c(=S)[nH]c2cc(C(F)(F)F)ccc21 | 25.9% (inactive)
